High-throughput results (PubChem BioAssay)
TDP1 cell noCPT = qHTS for Inhibitors of human tyrosyl-DNA phosphodiesterase 1 (TDP1): qHTS in cells in absence of CPT | DT40 Tdp1-/- hTDP1 cells, no CPT, ATP luminescence, 48 h | Potency, µM (highest dose often 46.2 µM), actives largely listed as inhibitors | 420,000 tested, 15% active | AID 686978, 2013; note: nearly all actives have a fitted effect of over 55% in size
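Chicken DT40 Tdp1-/- cells complemented with human TDP1, screened without camptothecin (DMSO vehicle only), 400 cells/well. Compounds pin-transferred, cells incubated at 37 °C for at least 48 hr. Growth read as ATP-dependent luminescence (CellTiter-Glo, 30 min at RT).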
HT1080 IDH1KD tx = toxicity to HT-1080 IDH1 knockdown cells (counter line); HT-1080 IDH1 knockdown viability, ATP luminescence, 48 h; Potency, µM (series often up to 46.1 µM), most hits filed as cytotoxic; 360,000 tested, 2% active; AID 686971
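HT-1080-IDH1KD cells (IDH1 knocked down), 750/well in RPMI with 5% FBS, treated with compound 48 h at 37 degrees C. Viability by CellTiter-Glo luminescence, normalised to DMSO and no-cell wells; concentration-response curves classed.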
IL-1B inflam inh = blocks inflammasome-driven IL-1 beta release. activity change, % at 57.5 µM. THP-1 LPS/ATP IL-1B secretion, AlphaLISA, 16 h; hits give low values. 360,000 tested, 4.7% active. AID 743279; in the data active = activity change below about -50%; inconclusive = mostly about -30% to -49%
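THP-1 cells pretreated 1 hr with compounds (up to 57.5 uM final), then stimulated with LPS (250 ng/mL final) plus ATP (1.25 mM final); secreted IL-1B measured by AlphaLISA after 16 hr, decreased signal indicating inhibition.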
HT1080NT lethal = kills 2HG-producing HT-1080-NT fibrosarcoma cells; HT-1080-NT fibrosarcoma viability, CellTiter-Glo ATP luminescence, 48 h; Potency, µM (series often up to 46.1 µM), hits mostly cytotoxic; 360,000 tested, 1.6% active; AID 686970;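 note: NT is the 2HG producing partner of a matched IDH1 knockdown line; nearly all actives have a fitted effect of over 55% in size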
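HT-1080-NT fibrosarcoma cells (2HG-overproducing), 750 cells/well in RPMI with 5% FBS, dosed after 2 h and incubated 48 h at 37C. CellTiter-Glo luminescence normalized to DMSO and no-cell wells; concentration-response curves fitted and classed.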
DT40 TDP1 CPT = growth inhibition of DT40 Tdp1-/-;hTDP1 cells with camptothecin (screen for TDP1 inhibitors); chicken DT40 Tdp1-/-;hTDP1 cells + 20 nM CPT, ATP luminescence, 48 h; Potency, µM (doses to about 46.2 µM), usual class: inhibitors; 420,000 tested, 12% active; AID 686979; note: nearly all actives have a fitted effect of over 55% in size
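Chicken DT40 Tdp1-/- cells complemented with human TDP1, 400 cells/well, exposed to compounds plus 20 nM camptothecin for at least 48 h at 37 C; viability read as ATP content by CellTiter-Glo luminescence.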
Large screens that a line does not name were inactive. An excerpt weighted towards active compounds, which were near 19% of everything screened. Unless noted, calls come from the whole dose curve; as a rule, active = well fitted curve in the direction sought with a large enough effect; inconclusive = small, poorly fitted or top-dose-only effect, or another doubt; inactive = no such curve, though single readings can be large; an effect the other way counts as inactive or inconclusive.

O=C(CSc1nnc(CNC(=O)c2ccccc2F)n1-c1ccccc1)Nc1ccccc1F	none (no result: HT1080 IDH1KD tx, IL-1B inflam inh, HT1080NT lethal)
CC1CCCC(C)N1C(=O)COC(=O)Cn1cnc2c1c(=O)n(C)c(=O)n2C (stereo unspecified)	none
COc1cccc(C(CNC(=O)c2ccc(Cl)c(S(=O)(=O)N3CCCC3)c2)N(C)C)c1 (stereo unspecified)	TDP1 cell noCPT 21µM, DT40 TDP1 CPT inconclusive
CS(=O)(=O)Nc1ccc(C2=NN(C(=O)c3ccco3)C(c3ccc(F)cc3)C2)cc1 (stereo unspecified)	TDP1 cell noCPT 16.4µM, IL-1B inflam inh -78.7
CN(CC(=O)Nc1cccc(F)c1)C(=O)c1ccc(-c2cccc(C(F)(F)F)c2)o1	TDP1 cell noCPT inconclusive, DT40 TDP1 CPT inconclusive
COC(=O)[C@]12CCCCC=C1N(CCC1=CCCCC1)C(=O)[C@H](CC(=O)NCc1ccccc1)C2	TDP1 cell noCPT inconclusive, DT40 TDP1 CPT inconclusive
CSc1c(C#N)sc(=S)n1-c1ccc(C)cc1	none
Cc1ccc(C2=NNC3(CCOC(C)(C)C3)S2)cc1 (stereo unspecified)	none
CN1CCN(C(=O)CSc2ccc(C(F)(F)F)cc2[N+](=O)[O-])CC1	none
Cc1c2cnccc2c(C)c2c1c1ccccc1n2CCOC(=O)c1ccccc1	TDP1 cell noCPT 11µM, DT40 TDP1 CPT inconclusive (no result: HT1080 IDH1KD tx, IL-1B inflam inh, HT1080NT lethal)
CCN(C(=O)COC(=O)c1c(NC(C)=O)sc(C)c1C)c1c(N)n(Cc2ccccc2)c(=O)[nH]c1=O	TDP1 cell noCPT inconclusive
O=C(Nc1ccc(Cc2ccncc2)cc1)c1cccs1	IL-1B inflam inh -75, DT40 TDP1 CPT inconclusive
O=C(COc1ccc(Cl)cc1Cl)N1CCCN(C(=O)COc2ccc(Cl)cc2Cl)CC1	TDP1 cell noCPT inconclusive, HT1080 IDH1KD tx inconclusive, IL-1B inflam inh -75.9, DT40 TDP1 CPT inconclusive
C[C@H](CO)N1C[C@H](C)[C@@H](CN(C)C(=O)Nc2ccc(C(F)(F)F)cc2)Oc2c(NC(=O)CCC(F)(F)F)cccc2C1=O	TDP1 cell noCPT inconclusive, IL-1B inflam inh -66, DT40 TDP1 CPT inconclusive
COc1ccc(C2=NN(C(=O)c3ccccc3)C(c3ccccc3)C2)c(O)c1 (stereo unspecified)	TDP1 cell noCPT 18µM, DT40 TDP1 CPT inconclusive
CN(C)C(=O)NC1c2ccccc2-c2ccccc21	none
Cc1cc(-c2cc(-c3ccc(Cl)cc3)nc(N)c2C#N)co1	TDP1 cell noCPT 21µM, HT1080 IDH1KD tx inconclusive, HT1080NT lethal inconclusive, DT40 TDP1 CPT 8.2µM
COc1cccc2c1Oc1ncccc1N(C(=O)CCC(=O)NCc1cccc(C)c1)C2	none
Cc1ccc(S(=O)(=O)NNC(=O)C2CC=CCC2C(=O)O)cc1 (stereo unspecified)	none
Clc1ccc(C(c2ccccc2)N2CCN(c3ccccn3)CC2)cc1 (stereo unspecified)	TDP1 cell noCPT 18.4µM, DT40 TDP1 CPT inconclusive
CN(C)c1ccc(Nc2nc(N)c3ccccc3n2)cc1	TDP1 cell noCPT 13µM, HT1080 IDH1KD tx inconclusive, IL-1B inflam inh -96, HT1080NT lethal inconclusive, DT40 TDP1 CPT 26µM
O=C(Nc1ccc(F)cc1)C(CCc1ccccc1)N1CCN(Cc2c(F)cccc2Cl)CC1 (stereo unspecified)	TDP1 cell noCPT inconclusive, DT40 TDP1 CPT inconclusive
Cc1nnc(SCC(=O)Nc2nc3c(s2)CC(C)CC3)s1 (stereo unspecified)	TDP1 cell noCPT 10µM, DT40 TDP1 CPT inconclusive
CCOC(=O)[C@]12CCC=C1N(Cc1ccccc1)C(=O)[C@H](CC(=O)NCc1ccccc1)C2	TDP1 cell noCPT 16µM, DT40 TDP1 CPT inconclusive
Cc1ccc(-n2c(C)cc(/C=N/Nc3ccc([N+](=O)[O-])cn3)c2C)cc1	none
COc1cc2c(cc1OC)CN(Cc1cc(=O)oc3cc(C)c(Cl)cc13)CC2	TDP1 cell noCPT inconclusive
COc1ccc(NC(=O)c2ccc3nc(C)sc3c2)cc1	none
Cc1ccc([C@H]2C[C@H](n3cc(-c4ccc(F)cc4)nn3)[C@@H](O)CN2CC2CCCCC2)cc1	TDP1 cell noCPT inconclusive, DT40 TDP1 CPT inconclusive
CC(C)CNS(=O)(=O)c1ccc(S(=O)(=O)N2CCC(N3CCCCC3)CC2)cc1	none
O=S(=O)(c1ccc(-c2cnc(C3CC3)o2)cc1)N1CCN(c2ccc(F)cc2)CC1	TDP1 cell noCPT 0.411µM, DT40 TDP1 CPT 0.92µM (no result: HT1080 IDH1KD tx, IL-1B inflam inh, HT1080NT lethal)
CCCC(=O)NC(c1cccs1)c1cc([N+](=O)[O-])c2cccnc2c1O (stereo unspecified)	TDP1 cell noCPT 13µM, HT1080 IDH1KD tx inconclusive, IL-1B inflam inh inconclusive, DT40 TDP1 CPT 23µM
